In PubChem BioAssay (NCI) one finds growth data, which are given here for 8 compounds.

About 83,000 compounds went through this panel and 20% of them were active in at least one assay; those are over-represented in the sample as a whole.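 The test compound was applied at a single concentration to cells in 96-well plates for 48 hours, and percent growth was recorded.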 A number with no mark means an inactive call. Activity calls are given as the source filed them. How the source made its calls: active means growth percent below 10; inactive means the rest.

Some test systems named below: SR leukemia; RPMI-8226 leukemia; OVCAR-8 ovarian; OVCAR-5 ovarian; OVCAR-4 ovarian; SK-OV-3 ovarian; IGROV1 ovarian; OVCAR-3 ovarian; HS 578T breast; NCI/ADR-RES ovarian; T-47D breast; BT-549 breast; MDA-MB-435 melanoma; SW-620 colon; MCF7 breast; HCT-116 colon; HCC-2998 colon; KM12 colon.
Experiment in all cases: NCI-60 one-dose screen, 48 h (100 = growth as untreated, 0 = no growth, -100 = all killed)
Common to all, as to settings: 10 µM unless noted

In the case of `CCCCCCCCCCCCCCCCCCOc1ccccc1CC(=O)NCC[N+]1(C)CCOCC1`, the growth in the test on SR leukemia was 18.2%; in the test on RPMI-8226 leukemia, -4.77% (active); in the test on OVCAR-8 ovarian it was 67.8%; in the test on OVCAR-5 ovarian it was 26.3%; in the test on OVCAR-4 ovarian, 71.7%; in the test on SK-OV-3 ovarian it was 81.2%. Further, the growth in the test with IGROV1 ovarian was -67.2% (active); in the test on OVCAR-3 ovarian, 67.3%; in the test on HS 578T breast it was 67.4%; with NCI/ADR-RES ovarian, 103%; with T-47D breast, 62.3%; in the test on BT-549 breast it was 39.8%. Moreover, the growth in the test on MDA-MB-435 melanoma was 76%; in the test on SW-620 colon, 79.2%; in the test on MCF7 breast it was 69%; in the test with HCT-116 colon, 61.8%; in the test with HCC-2998 colon, 31.1%; in the test on KM12 colon, 5.07% (active).
In the case of `C=CCn1c(SCC(=O)Nc2ccc(C(=O)/C=C/c3ccc(OC)cc3)cc2)nnc1-c1ccccc1`, the growth with SR leukemia was 85.3%; in the test on RPMI-8226 leukemia, 5.8% (active); with OVCAR-8 ovarian it was 101%; in the test on OVCAR-5 ovarian, 82.7%; in the test on OVCAR-4 ovarian, 77.4%; in the test with SK-OV-3 ovarian it was 106%. The growth was 84.9% with IGROV1 ovarian; 89.5% with OVCAR-3 ovarian; 100% in the test with HS 578T breast; 89.1% in the test on NCI/ADR-RES ovarian; 57.3% in the test with T-47D breast; 43.8% in the test on BT-549 breast. For the same compound, the growth in the test on MDA-MB-435 melanoma was 49%; with SW-620 colon it was 97.7%; with MCF7 breast, 20%; in the test with HCT-116 colon it was 9.87% (active); in the test on HCC-2998 colon it was 102%; with KM12 colon, 82.6%.
For `Cc1ncc(C(=O)Nc2ccc(CN3CCN(C)CC3)c(C(F)(F)F)c2)cc1C#Cc1cnc(N)c2cnccc12`, the growth is -17.8% (active) in the test on SR leukemia; 39.2% in the test with RPMI-8226 leukemia; 15.4% with OVCAR-8 ovarian; 12.5% with OVCAR-5 ovarian; 40.7% with OVCAR-4 ovarian; -30.9% (active) with SK-OV-3 ovarian. Further, the growth in the test on IGROV1 ovarian is -31.3% (active); with OVCAR-3 ovarian, 31.2%; in the test on HS 578T breast it was -16.6% (active); in the test with NCI/ADR-RES ovarian, 55.3%; with T-47D breast, 8.63% (active); with BT-549 breast it was 14.6%. Further, the growth in the test with MDA-MB-435 melanoma is 6.4% (active); in the test on SW-620 colon, -55.3% (active); in the test on MCF7 breast it was -73.7% (active); with HCT-116 colon, -86.1% (active); in the test with HCC-2998 colon it was -1.5% (active); in the test with KM12 colon, 9.54% (active).
With `O=C(N=Nc1c(O)[nH]c2ccccc12)Nc1ccc(Cl)cc1`, the growth in the test on SR leukemia is 79.1%; in the test with RPMI-8226 leukemia, 56.1%; in the test with OVCAR-8 ovarian, 102%; with OVCAR-5 ovarian it was 86%; with OVCAR-4 ovarian it was 98.2%; with SK-OV-3 ovarian, 96.5%. The growth in the test on IGROV1 ovarian was 80.2%; in the test on OVCAR-3 ovarian it was 97.5%; in the test with HS 578T breast, 95.1%; with NCI/ADR-RES ovarian, 110%; in the test with T-47D breast, 87.2%; in the test on BT-549 breast, 103%. Further, the growth was 95.5% with MDA-MB-435 melanoma; 90.3% in the test on SW-620 colon; 76.3% in the test with MCF7 breast; 94.4% in the test on HCT-116 colon; 99% with HCC-2998 colon; 81.1% in the test with KM12 colon.
As to `C[C@@H](CO)[C@@H]1CC[C@]2(C(=O)N3CCN(C)CC3)CC[C@]3(C)[C@H](CC[C@@H]4[C@@]5(C)CC[C@H](O)C(C)(C)[C@@H]5CC[C@]43C)[C@@H]12`, the growth was -12.4% (active) in the test on SR leukemia; 38.2% with RPMI-8226 leukemia; 80.3% in the test with OVCAR-8 ovarian; 101% in the test on OVCAR-5 ovarian; 78.3% with OVCAR-4 ovarian; 108% with SK-OV-3 ovarian. Also, the growth in the test with IGROV1 ovarian was 74%; with OVCAR-3 ovarian it was 87.7%; with HS 578T breast, 85.2%; with NCI/ADR-RES ovarian it was 84.5%; in the test on T-47D breast, 76.7%; in the test on BT-549 breast, 75.8%. Moreover, the growth in the test with MDA-MB-435 melanoma was 75.8%; in the test with SW-620 colon it was 51.5%; with MCF7 breast, 42.1%; in the test with HCT-116 colon, 16.7%; in the test with HCC-2998 colon, 105%; in the test with KM12 colon it was 86%.
In the case of `CS(=O)(=O)Nc1cc(-c2ccc3ncnc(Nc4ccc5c(cnn5Cc5cccnc5)c4)c3c2)cnc1Cl`, the growth was 21.5% in the test on SR leukemia; 54.7% in the test with RPMI-8226 leukemia; 75.6% in the test on OVCAR-8 ovarian; 49% with OVCAR-5 ovarian; 74.6% with OVCAR-4 ovarian; 58.4% with SK-OV-3 ovarian. Besides, the growth was 3.96% (active) in the test on IGROV1 ovarian; 19.2% with OVCAR-3 ovarian; -2.21% (active) with HS 578T breast; 93.2% in the test on NCI/ADR-RES ovarian; 0.364% (active) with T-47D breast; 17.1% with BT-549 breast. Besides, the growth is 53.9% in the test with MDA-MB-435 melanoma; 66.8% in the test on SW-620 colon; 15.2% in the test on MCF7 breast; 69.8% in the test with HCT-116 colon; 65.7% in the test with HCC-2998 colon; 82.9% with KM12 colon.
Turning to `C/C(=C(/c1ccc(Cl)cc1)c1ccc(OCCCN(C)C)cc1)c1ccc(Cl)cc1`, the growth with SR leukemia is -2.36% (active); in the test with RPMI-8226 leukemia, 55.6%; in the test on OVCAR-8 ovarian it was 96.1%; in the test on OVCAR-5 ovarian, 101%; with OVCAR-4 ovarian, 104%; in the test on SK-OV-3 ovarian, 120%. Moreover, the growth in the test with IGROV1 ovarian is 85.7%; in the test with OVCAR-3 ovarian it was 86.3%; in the test with HS 578T breast it was 87.1%; in the test on NCI/ADR-RES ovarian, 97.7%; in the test on T-47D breast, 69.1%; in the test with BT-549 breast, 111%. In addition, the growth is 92.6% with MDA-MB-435 melanoma; 64% in the test with SW-620 colon; 34.3% with MCF7 breast; 52.4% with HCT-116 colon; 101% in the test on HCC-2998 colon; 79.9% with KM12 colon.
For the compound `C=CCn1c(SCC(=O)Nc2ccc(C(=O)/C=C/c3cc(OC)c(OC)c(OC)c3)cc2)nnc1-c1cc(-c2ccc(OC)cc2)nc2ccccc12`, the growth in the test with SR leukemia is 50.9%; in the test on RPMI-8226 leukemia, 55.5%; with OVCAR-8 ovarian, 72.8%; with OVCAR-5 ovarian, 105%; in the test on OVCAR-4 ovarian it was 90%; in the test with SK-OV-3 ovarian, 98%. Besides, the growth in the test on IGROV1 ovarian is 98.5%; in the test on OVCAR-3 ovarian, 93.4%; with HS 578T breast, 90.4%; in the test on NCI/ADR-RES ovarian, 96.4%; in the test with T-47D breast, 84.9%; in the test on BT-549 breast it was 90.1%. Besides, the growth with MDA-MB-435 melanoma was 100%; in the test on SW-620 colon, 90.8%; in the test on MCF7 breast it was 64.4%; in the test with HCT-116 colon it was 67.8%; in the test with HCC-2998 colon, 107%; in the test with KM12 colon it was 94%.
